Tgondii IFNg – T. gondii growth inhibition with IFN-gamma, primary screen, cell-based; Toxoplasma gondii growth in IFN-gamma-treated host cells; active compounds read low; activity change, negative = inhibition, % (test concentration not listed); 3.8% of 69,000 active; in the data active means activity change below about -70%, passing the limit was not always enough;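 further: host cells are HeLa cells infected with Toxoplasma gondii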
Starred values were filed as active, the others as inactive; i = inactive; ! = a repeat was not active. This excerpt belongs to a sample that is enriched for hits.

SMILES	Tgondii IFNg
Cc1ccc(S(=O)(=O)Nc2ccc3c(c2)C(=O)N([C@@H](C)CO)C[C@H](C)[C@@H](CN(C)S(=O)(=O)c2cccs2)OCCCC[C@@H](C)O3)cc1	-90*
CO[C@H]1COC[C@@H]1n1cnc(-c2ccccc2)c1-c1ccc2occc2c1	-78*
CCNC(=O)CCC/C=C\C[C@@H]1[C@@H](/C=C/C(O)CCc2ccccc2)[C@H](O)C[C@@H]1O (stereo partly drawn)	5
CS(=O)(=O)CC(=O)N1C[C@@H]2CN(Cc3ccoc3)CCO[C@@H]2C1	-6
CC(C)CNC(=O)C1=NOC2(CCN(C(=O)c3ccccn3)C2)C1 (stereo not drawn)	0
Cc1cc(N2CCN(c3nccc(CCC(F)(F)F)n3)CC2)nc(N)n1	-23
Clc1cccc(Cl)c1Cn1ccnc1	1
CN1C(=O)CCc2cc(NC(=O)c3ccco3)ccc21	148
c1cc2c(cc1OCC1CCN(Cc3cc4n(n3)CCNC4)CC1)CCC2	-87*
CSc1ccc(C2c3[nH]c4ccccc4c3CCN2C(=O)c2ccc3c(c2)OCO3)cc1 (stereo not drawn)	209
COc1ccc2[nH]c(=O)c(CN3CCC(CNC(C)=O)C3)cc2c1 (stereo not drawn)	-7
Cc1nsc(NC(=O)N2CC[C@@]3(O)CCCC[C@H]3C2)n1	-7
O=C(Cc1ccc(F)cc1)NCCc1csc(-c2ccc(Cl)cc2)n1	12
CNC(=O)C[C@H]1CC[C@@H]2[C@@H](COc3ccc(NS(=O)(=O)c4ccc(F)cc4)cc3C(=O)N2C)O1	16
CC12CCC3c4ccc(O)cc4CCC3C1CCC2=O (stereo not drawn)	-63
CN1CCC2C(C[C@@H](CN3CCCC3)N2c2nccs2)C1 (stereo partly drawn)	-4
Cc1cc(C)cc(NC(=O)c2nc(Nc3ccccc3)c3ccccc3n2)c1	5
CCOCCSc1nsc(N)n1	-52
Cc1ccc(CN2CCC3(CC2)CN(c2cccc(F)c2)C3=O)o1	57
CC(C)CCNC(=O)Cn1ncc2c(N3CCC(C)CC3)ncnc21	131
CCC(Sc1ncc(-c2ccccc2)nn1)C(=O)Nc1sc2c(c1C#N)CCCC2 (stereo not drawn)	150
CCNC(=O)C1(Cc2ccc(-c3cccs3)cc2)CCCN(C(=O)c2ccncc2)C1 (stereo not drawn)	-12
CC(C)[C@H](CO)Nc1nc(Nc2cccc(Cl)c2)c2ncn(C(C)C)c2n1	-74*
CC(C)c1nn(C)c2c1C(c1nc(-c3ccc(Cl)cc3)no1)CC(=O)N2 (stereo not drawn)	-85*
CN(C)C(=O)CN1C[C@]23CN(Cc4cnn(C)c4)C[C@@H](C[C@@H]2S1(=O)=O)O3	-108*
SMILES	Tgondii IFNg
Cc1nn(-c2ccccc2)nc1C(=O)Sc1ccc(Cl)cc1	-59
Cc1nn(C)c(C)c1CC(C)NC(=O)c1ccc(Cl)c(N2CCCCC2)c1 (stereo not drawn)	1
O=C(Cn1ncc2c(N3CCCCC3)ncnc21)NCc1ccccc1	-92*
Clc1ccc(C(Cn2ccnc2)OCc2csc3c(Cl)cccc23)c(Cl)c1 (stereo not drawn)	-79*
CN1CCCN(Cc2cnc3c(-c4ccccc4)cnn3c2)CC1	11
Cc1cc(C(=O)Nc2ccc3c(c2)C(=O)N(C)[C@@H]2CC[C@@H](CC(=O)O)O[C@H]2CO3)no1	14
Cc1ccc(C(=O)Nc2ccc(-c3nc(Cn4nc(C)cc4C)c(C)o3)cc2)cc1	-55
CCOc1ccccc1OCCN[C@H](C)Cc1ccc(OC)c(S(N)(=O)=O)c1	16
CCc1ccc2c(c1)cc(CN(C(=S)NCc1ccco1)C1CCCC1)c1nnnn12	-17
CCc1nnc(NC(=O)CSc2nc3cccnc3n2Cc2ccccc2)s1	-83*
Cc1nc(-c2ccc(F)cc2)sc1CCNC(=O)C12CC3CC(CC(C3)C1)C2	-91*
CCCCC[C@H](O)/C=C/[C@H]1[C@H](O)CC(=O)[C@@H]1CCCCCCC(=O)O	14
Cc1cc(C(=O)NCCN2CCCCC2)no1	93
Cc1nc2ccccc2c(=O)n1CC(=O)NCc1nc(Cc2ccccc2)no1	-3
COc1cc2c(c(OC)c1OC)C(=O)CC2	73
COc1ccc2[nH]c(=O)c(CN(C(=O)c3ccco3)C(C)C)cc2c1	27
Nc1nc(-c2ccccc2)c(Br)c(=O)[nH]1	2
CC1CCCCN1S(=O)(=O)c1ccc(NC(=O)c2cnccn2)cc1 (stereo not drawn)	58
CCc1ccc(NC(=O)CSc2nnc(-c3ccoc3C)n2Cc2ccco2)cc1	-6
O=C(c1cscn1)N1CCC(Cc2cncc3ccccc23)C1 (stereo not drawn)	-4
CCOC(=O)c1cc(C#N)c(Sc2nnc(SC)s2)nc1C(F)(F)F	-32
Cc1cc(C)n(C(C)C(=O)Nc2cccc(CN3CCC(C)CC3)c2)n1 (stereo not drawn)	2
CO[C@@]12[C@@H]3NC3CN1C1=C(C(=O)C(N)=C(C)C1=O)[C@@H]2COC(N)=O (stereo partly drawn)	-80*
CCOc1ccc(Nc2nc(-c3nnc(-c4ccc(C)cc4)o3)nc3ccccc23)cc1	66
Cn1c(SCC(=O)Nc2cccc(C(=O)O)c2)nnc1-c1cnccn1	5
SMILES	Tgondii IFNg
COc1ccccc1-c1nc(Cn2nnc(-c3nc(-c4ccc(C)c(C)c4)no3)c2C)c(C)o1	-11
Cn1ccnc1C(NC(=O)CN1C(=O)NC(=O)C1(C)C)C1CC1 (stereo not drawn)	-39
CS(=O)(=O)NC1CCN(C2CCC3(CCNCC3)CC2)CC1	46
CC(=O)N1CCN(CCOc2ccc(C3CCN(C4=Nn5c(nnc5C(F)(F)F)CC4)CC3)cc2)CC1	10
O=C(c1ccsc1)N1CC[C@@H](c2ccc3ccccc3c2)[C@H](O)C1	0
C[C@]12CC[C@@H]3c4cc(O)c(O)cc4CC[C@H]3[C@@H]1CC[C@@H]2O	-67
O=C(c1ccccc1)c1cccc2c1NCC2	80
COc1cccc(CC2CC(c3ccccc3)=NO2)c1OCc1c(Cl)cccc1Cl (stereo not drawn)	-96*
CC(C)c1ccc(NC(=O)CN2CCC3(CC2)N=C(c2ccccc2)C(=O)N3)cc1	-19
Cc1cccc(C)c1NS(=O)(=O)c1cc2c3c(c1)CCC(=O)N3CCC2	-3
S=c1n(CN2CCOCC2)nnn1C1CCCCC1	-6
COc1ccccc1-c1nc(Cn2nnc(C(=O)Nc3cccc(C)c3C)c2C)c(C)o1	125
CC(C)CN(Cc1ccccn1)C(=O)[C@@H](N)Cc1ccccc1	-8
O=C1c2c(O)ccc(O)c2C(=O)c2c(NCCNCCO)ccc(NCCNCCO)c21	-88*
CC(C)CNc1nc2c(cc1C(=O)N1CCCC1)CCN(CC1CC1)CC2	1
CCOc1ccc(C(=O)Nc2ccc(-c3nc(Cn4cc(C)cn4)c(C)o3)cc2)cc1	-91*
O=C(NC1CCC1)[C@H]1C[C@H]2CN(Cc3ccccc3)C[C@H]1O2	18
Cc1ccc(CN(C)C(=O)C(C)n2ccnc2C(C)C)o1 (stereo not drawn)	-3
CSc1nc(-c2cc(Cl)cc(Cl)c2)nn1C(=O)N(C)C	24
CCOc1cc(C(=O)Nc2ccc(Cl)c(-c3nc4ccccc4[nH]3)c2)cc(OCC)c1OCC	-76*
O=C(N1CCCC(O)(CO)CC1)C1(c2ccccc2)CCCCC1 (stereo not drawn)	-7
CCOc1ccc(NS(=O)(=O)c2ccc(NC(=O)c3cccs3)cc2)cc1	2
Oc1cc(-c2csc3ccccc23)cc2c1OCCN(Cc1cscn1)C2	-9
CN(C)CCC1(c2ccc(Cl)cc2)Cc2ccccc2C(=O)O1 (stereo not drawn)	14

Screens from PubChem BioAssay.
